About 410 (8.5%) of roughly 4,800 compounds showed an effect of 50% or more. The sample as a whole holds a higher share of strong results than the screen did.
The compounds below were run on Plasmodium falciparum (assay: Confirmatory screen in NF54 pLDH assay, in single point, at 2uM, 72h). Conditions: timepoint 72 hour.
Assay type: functional, Erythrocyte

In order of rising “% Inhibition” value:
1. O=C(NCCN1CCCC1)c1cc2n(n1)CCN(Cc1cccc(F)c1)C2=O  -27%
2. NC(=O)c1cc(Cl)c(Cl)c(Cl)c1  -22%
3. CCCCn1c(N)c(N(Cc2ccccc2OC)C(=O)c2ccoc2C)c(=O)[nH]c1=O  -22%
4. O=S(=O)(c1ccccc1F)C1CNC1  -18%
5. CCN(C[C@H]1CCCO1)C(=O)c1cnc(Cc2ccccc2)s1  -15%
6. O=C(c1cccc(COc2ccc(Br)cc2)c1)N1CCN(Cc2ccccc2)CC1  -14%
7. CCn1cc(C(=O)N(C2CCCCC2)C2CCCCC2)c(C)n1  -13%
8. O=C(Nc1ccc(N2CCCC2)c(F)c1)C(=O)Nc1ccon1  -13%
9. O=C(c1ccccc1Cl)N1CCC[C@H](n2cnc3ccccc3c2=O)C1  -12%
10. O=C(NC1CCCCC1)c1nn(-c2ccccc2)c(=O)c2ccccc12  -12%
11. O=C(Nc1ccc(Cn2ccnc2)cc1)c1cc2ccccc2cc1OC(F)F  -12%
12. Oc1cc(-c2ccc(F)cc2)nn1-c1nc2ccccc2[nH]1  -11%
13. CCn1nccc1CN(C)C(=O)c1cc(S(=O)(=O)N(C)C)c(Cl)cc1Cl  -10%
14. CCOC(=O)COc1cc(N)c(F)cc1Cl  -9%
15. CCCNC(=O)Cn1nc2cc(-c3ccc(OC)cc3)nc(C)n2c1=O  -8%
16. OC(CC(Nc1ccc(Cl)cc1)c1ccccc1)c1ccccc1 (stereo not given)  -7%
17. O=C(Nc1ccccc1-n1ccnc1)c1cnccn1  -7%
18. CCN1c2cc(C)ccc2-n2cccc2C12CCNCC2  -7%
19. O=C(c1cc2nc(-c3ccc(Cl)c(Cl)c3)cc(C(F)(F)F)n2n1)N1CCN(c2ccccc2)CC1  -7%
20. CC(NC(=O)C1CCC1)C(=O)Nc1ccn(C(C)c2ccccc2)n1 (stereo not given)  -6%
21. COc1ccccc1C1CC1c1nc(CC(=O)NC2CCCC2)no1 (stereo not given)  -5%
22. CC(C)[C@H](NC(=O)c1ccc(Cl)cc1Cl)C(=O)O  -5%
23. Cc1ccc(Nc2c(C(=O)NCc3ccc(F)cc3)cnc3c2c(C)nn3C)cc1  -5%
24. O=C(c1csc(C(=O)N2CCCC2)n1)N1CCN(Cc2ccccc2)CC1  -4%
25. Cc1cc(NCCc2nccn2C)ncn1  -4%
26. C[C@H]1CS(=O)(=O)N(c2ccc(C(=O)Nc3ccccc3Oc3ccccc3)c(Cl)c2)C1=O  -3%
27. CCc1c(C)nn(S(=O)(=O)c2ccc3ccccc3c2)c1O  -3%
28. O[C@@H](Cc1ccc2ccccc2n1)c1ccccc1  -3%
29. CCOC(=O)CNc1ccc(F)c(Cl)c1  -3%
30. Cc1ccc(NC(=O)Cn2c(C)cc(=O)c3sccc32)cc1Cl  -2%
31. O=C(CN1CCN(Cc2ccccc2F)C1=O)NC1CCCCCCC1  -2%
32. CCN1CCN(c2nc3ncn(CC(=O)NCCCc4ccccc4)c(=O)c3s2)CC1  -2%
33. CC[C@H]1C[C@@H]1CNC(=O)c1cccc(NC(=O)c2ccco2)c1  -2%
34. COCCCNC(=O)c1cncc(Br)c1  -2%
35. O=S1(=O)CCC(NCCC2CCCO2)c2cc(F)c(F)cc21 (stereo not given)  -1%
36. CC(=O)N1CC[C@H](CC(=O)N(C)Cc2ccccc2)C1  0%
37. Cc1ccc(-c2noc(CCC(=O)NC[C@H]3CCCO3)n2)c(=O)n1C(C)C  0%
38. O=c1[nH]c2ccccc2c(NCc2ccccc2)c1N1CCN(c2ccccc2)CC1  1%
39. O=C(NCCOc1cccc(F)c1)c1cccnc1NC1CCCC1  1%
40. CC(C)n1ccc(CN2CCC[C@H](c3cc(C(F)(F)F)[nH]n3)C2)n1  1%
41. O=C(c1coc(-c2ccccc2)n1)N1CCc2cc(Br)ccc21  1%
42. Cc1ccc(CNC2CCN(C)CC2)c(OCc2ccco2)c1  3%
43. CCCc1ccc(OCCNC(=O)C2CCCC2)cc1  3%
44. O=C(CCS(=O)(=O)c1ccc2ccccc2c1)Nc1ncn(Cc2c(F)cccc2Cl)n1  4%
45. OCCNCc1c(Cl)cccc1Cl  4%
46. CC(C)c1nc(C(=O)Nc2ccccc2CN2CCNC2=O)cs1  5%
47. O=S(=O)(Cc1ccccc1)N1CCC2(CCCCC2)C1  6%
48. Cc1cccc(NC(=O)c2cc(Cl)c[nH]2)n1  6%
49. COC(C)(C)c1nc(Cn2cnc3ccccc32)no1  6%
50. O=C(Nc1ccccc1)C(=O)Nc1ccc2ncc(Cl)n2c1  7%
51. COC(=O)[C@](Nc1ccc(Oc2ccccc2)cc1)(c1cc(C)c(O)c(C)c1)C(F)(F)F  7%
52. Nc1ccc(Cc2nnc3n2CCC3)cc1  8%
53. CCOC(=O)c1cc(NC(=O)C(C)(C)NC(=O)OC(C)(C)C)c(F)cc1C  8%
54. O=C1CCC[C@H](O)N1Cc1ccc(F)cc1  8%
55. CO[C@H]1CCOC2(CCN(C(=O)c3ccccc3F)CC2)C1  9%
56. CN(C(=O)Cn1c(=O)n(-c2cc(F)cc(F)c2)c(=O)c2sccc21)c1ccccc1  9%
57. O=C(CN1CCOCC1)N1CCN(CCCOc2ccccc2)CC1  9%
58. Cc1cccc2sc(N3CCC[C@H](CNS(N)(=O)=O)C3)nc12  9%
59. Cc1nc(N2CCC(c3nc(-c4ccccc4)no3)CC2)c2c(C)noc2n1  9%
60. Cc1cc2[nH]ncc2cc1NC(=O)c1ccco1  9%
61. COc1ccc(OC)c(-c2csc(N3C(=O)CC4CS(=O)(=O)CC43)n2)c1 (stereo not given)  10%
62. COc1cccc(-c2nc(C)c(C(=O)Nc3nc(C(C)C)n[nH]3)s2)c1  10%
63. Cc1ncsc1COC(=O)c1ccnc(N(C)C)c1  10%
64. CN(C)CCCNCc1ccccc1F  10%
65. CC(=O)Nc1cccc(NC(=O)Cn2c(=O)n(CCc3cccs3)c(=O)c3ccccc32)c1  10%
66. CCOC(=O)c1ncn(C2CCCCC2)c1N  10%
67. CCc1cc(C(=O)N2CCCCC2)c2c(C)nn(-c3ccc(OC)cc3)c2n1  10%
68. COc1ccc(OC)c(CCNC(=O)Cn2ccc3cc(S(=O)(=O)N4CCCC4)ccc32)c1  11%
69. Cc1ccc(S(=O)(=O)N(CC(=O)N[C@@H](C)c2ccccc2)c2cccc(Br)c2)cc1  11%
70. CCc1ccc(-c2cc3c(=O)n(CC(=O)N4CC(C)CC(C)C4)ncn3n2)cc1 (stereo not given)  11%
71. Cc1cccc(N2CCN(C(=O)CCC3=Nc4cc(C(F)(F)F)ccc4S(=O)(=O)N3)CC2)c1C  12%
72. COc1ccccc1C1c2[nH]c3ccccc3c2C[C@H]2C(=O)N(CC(O)c3ccccc3)CC(=O)N12 (stereo not given in full)  12%
73. CCn1nc(-n2cnnc2)c(NS(=O)(=O)c2ccc(Br)cc2C)c1C  12%
74. COc1ncnc2c1CN(C(=O)c1cc3c(s1)CC[C@H](C)C3)CC2  13%
75. COc1ccc(C(C)(C)C(=O)N(C)Cc2cn(C)nc2C(C)C)cc1  13%
76. CC[C@H](C)NC(=O)c1cn(-c2cccc(C)n2)cn1  13%
77. Cc1ccc(-c2cc(C(=O)Nc3nnc(C(C)C)s3)no2)cc1F  16%
78. Cc1nn(-c2nc3ccccc3[nH]2)c(O)c1Cc1ccccc1  17%
79. Cc1sc2nc(-c3ccccn3)nc(NCC(=O)N3CCC(O)CC3)c2c1-c1ccccc1  23%
80. CCc1ccc([C@H]2NCCc3[nH]cnc32)nc1  24%
81. O=C(c1cccc(C(=O)N2CCN(C(c3ccccc3)c3ccccc3)CC2)c1)N1CCN(C(c2ccccc2)c2ccccc2)CC1  26%
82. COc1ccc(CNC(=O)c2ccc(N3C(=O)[C@@H]4Cc5c([nH]c6ccccc56)C(c5cccc(OC)c5)N4C3=O)cc2)cc1 (stereo not given in full)  32%
83. Nc1nc2c(s1)CN(CCc1ccccc1)CC2  41%
84. O=C(N[C@@H](CN1CCCC1)c1ccccc1)N1CCC(c2ccn[nH]2)CC1  43%
85. N#Cc1c(-c2ccccc2)cc(-c2ccccc2)nc1S(=O)(=O)Cc1ccccc1  43%
86. c1ccc2c[n+](Cc3ccc4ccccc4n3)ccc2c1  47%
87. CN(CCNC(=O)CCc1cn(-c2ccccc2)nc1-c1ccc2c(c1)OCO2)C1CCCCC1  49%
88. CCc1ccc(CN2CCC[C@H](c3ncc[nH]3)C2)nc1  52%
89. Cc1ccc[n+](Cc2ccc3ccccc3n2)c1  53%
90. CC1(C)Cc2nc3ccccc3c(NCc3ccccc3)c2[C@@H](O)C1  54%
91. c1ccc(C(c2ccccc2)N2CCN(c3nn4cnnc4c4ccccc34)CC2)cc1  65%
92. CCOC(=O)CCn1cc(F)c(=O)[nH]c1=O  66%
93. Cc1nn(-c2nc3ccccc3[nH]2)c(O)c1CCC(C)C  68%
94. CN1CCCN(c2ccc(NC(=O)c3nn(-c4ccccc4)c(=O)c4ccccc34)cc2F)CC1  68%
95. CCOC(=O)c1cn(CC)c2cc(NC3CCCCC3)c(F)cc2c1=O  69%
96. Cc1nc(C(=O)Nc2[nH]c(=O)ncc2F)c(-c2ccccc2)o1  70%
97. O=C(Nc1[nH]c(=O)ncc1F)c1coc(-c2ccccc2)n1  71%
98. C[C@H]1CCC[C@@H](NCCc2ccccc2)CCC/C=C/c2cc(O)cc(O)c2C(=O)O1  72%
99. CC1(C)C(NCC(O)COc2ccc(F)c(F)c2)[C@@H]2CCC[C@@H]21 (stereo not given in full)  75%
100. C[C@@H](CNc1nc(-c2ccccc2)nc2nc(-c3ccc(Cl)cc3)oc12)N1CCCCC1  76%
101. COc1nc(NC2CCS(=O)(=O)CC2)ncc1F  77%
102. CCOc1ccc(C2c3[nH]c4ccccc4c3C[C@H]3C(=O)N(C4CCN(Cc5ccccc5)CC4)CC(=O)N23)cc1OC (stereo not given in full)  79%
103. CC(C)c1nc(C(=O)Nc2[nH]c(=O)ncc2F)cs1  83%
104. N#Cc1nc2c(C#N)c(N)n(CCc3ccccc3)c2nc1C#N  92%
105. Clc1cccc(CNCCCNc2ccncc2)c1Cl  95%

Reference: ChEMBL document CHEMBL4888484, “Replenishing the malaria drug discovery pipeline: Screening and hit evaluation of the MMV Hit Generation Library 1 (HGL1) against asexual blood stage Plasmodium falciparum ,using a nano luciferase reporter read-out” (2022)
